# A selection: hits, their analogues and other compounds. The true share with any hit is near 3.4%.
# PP5 inh – PP5 (human) phosphatase inhibition; P53041; inhibition, % at 6.7 µM; purified PP5c, OMFP substrate fluorescence; 0.18% of 320,000 active; AID 1987;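 active means inhibition above the campaign's mean inhibition across all tested compounds plus 3 SD, cut at about 9.5% in these data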;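 further: 0% = DMSO only and 100% = 100 µM cantharidin control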
# PP1 inh – counter-screen for PP5 inhibitors: inhibitors of human PP1-alpha | purified PP1alpha, OMFP fluorescence | 0.9% of 320,000 active | AID 2235 | inhibition, % at 6.7 µM;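 active means inhibition above the mean inhibition of all tested compounds plus 3 SD, computed separately for each screening campaign, cut at about 15% in these data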
# PAFAH1B3 FP inh – blocks human PAF acetylhydrolase 1B catalytic subunit 3 | inhibition, % at 3.39 µM | recombinant PAFAH1B3, FP-rhodamine probe, fluorescence polarization | Q15102 | 0.28% of 340,000 active;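 active means inhibition above the screen-wide average of all tested compounds plus 3 SD, cut at about 25% in these data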;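 further: 0% = enzyme with DMSO only and 100% = wells lacking PAFAH1B3 protein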
# pPAFAH inh – pPAFAH (human) enzyme inhibition; recombinant pPAFAH, FP-rhodamine probe fluorescence polarization; inhibition, % at 3.39 µM; 1.5% of 330,000 active; AID 463082;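 active means inhibition above the mean inhibition across the screen plus 3 SD, cut at about 25% in these data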;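 further: inhibitors block binding of the rhodamine activity-based probe so polarization drops; 0% = enzyme with DMSO and 100% = wells lacking pPAFAH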
# Target sequence (Q13093 whole entry, looked up): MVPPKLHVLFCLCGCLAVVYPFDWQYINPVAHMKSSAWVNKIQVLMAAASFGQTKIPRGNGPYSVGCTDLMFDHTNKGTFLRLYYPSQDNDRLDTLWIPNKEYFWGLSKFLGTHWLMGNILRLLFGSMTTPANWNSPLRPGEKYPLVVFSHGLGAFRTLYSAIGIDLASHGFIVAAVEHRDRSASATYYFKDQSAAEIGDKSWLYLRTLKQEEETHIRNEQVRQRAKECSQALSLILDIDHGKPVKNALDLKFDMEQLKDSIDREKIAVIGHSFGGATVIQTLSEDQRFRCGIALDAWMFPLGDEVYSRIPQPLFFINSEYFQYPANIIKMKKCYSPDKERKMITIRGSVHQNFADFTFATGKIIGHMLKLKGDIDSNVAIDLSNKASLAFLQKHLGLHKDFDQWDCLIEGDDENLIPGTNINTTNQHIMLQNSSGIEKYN
# PAFAH1B2 FP inh – PAFAH1B2 (human) inhibition; recombinant PAFAH1B2, FP-rhodamine activity probe, fluorescence polarization; inhibition, % at 3.39 µM; 1.2% of 340,000 active;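 active means inhibition above the mean of all tested compounds plus 3 SD, cut at about 24% in these data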;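 further: 0% = enzyme with DMSO and 100% = wells lacking PAFAH1B2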
# PAFAH2 FP inh – PAFAH2 (human) inhibition. Q99487. recombinant PAFAH2, FP-rhodamine activity probe, fluorescence polarization. inhibition, % at 3.39 µM. 0.99% of 340,000 active. AID 492956;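 active means inhibition above the mean over all tested compounds plus 3 SD, cut at about 30% in these data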;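 further: inhibitors block probe labeling of enzyme so polarization drops; 0% = enzyme with DMSO and 100% = wells lacking PAFAH2 protein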
# PAFAH2 FP conf – PAFAH2 (human) inhibition, confirmed | shares compounds with PAFAH2 FP inh | recombinant PAFAH2, FP-rhodamine activity probe, fluorescence polarization | inhibition, % at 3.39 µM | 65% of 2,300 active | AID 493030;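 active means mean inhibition over three repeats above a set limit taken from the earlier primary screen, cut at about 30% in these data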;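 further: inhibitor blocks binding of rhodamine activity probe so polarization falls; 0% = enzyme with DMSO and 100% = wells lacking PAFAH2 protein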
# * hit, by the source's call; · = no result given.
SMILES,PP5 inh,PP1 inh,PAFAH1B3 FP inh,pPAFAH inh,PAFAH1B2 FP inh,PAFAH2 FP inh,PAFAH2 FP conf
O=C(c1cccc(C(=O)N2CCN(c3ncccn3)CC2)c1)N1CCN(c2ncccn2)CC1,0,-3,-1,4,-7,1,·
CC(C)=CC(=O)OCC(=O)Nc1ccc(SC(F)F)cc1,0,2,1,21,0,78*,85*
COc1ccc(CC(=O)Nc2cccc(S(=O)(=O)N3CCCCCC3)c2)cc1OC,2,1,8,5,5,-3,·
On1nnc2ccccc21,0,-10,6,-7,1,-6,·
COc1cccc(NC(=O)COC(=O)C2CC3CCCC(C2)C3=O)c1 (stereo unspecified),0,-2,-2,-3,9,58*,54*
Cc1cccc(NC(=O)Cc2nc(-c3c[nH]c(C(=O)N4CCCC4)c3)cs2)c1,·,·,0,·,-2,35*,12
COc1ccc2nc(NC(=O)c3ccc(NS(=O)(=O)c4cccs4)cc3)sc2c1,2,2,5,15,1,7,·
COc1ccc(NC(=O)CN2CCN(S(=O)(=O)c3ccc(Br)cc3)CC2)c(OC)c1,2,-1,0,3,20,-2,·
COC(=O)c1c(NC(=O)c2cccc(S(=O)(=O)N3CCN(C)CC3)c2)sc(C)c1C,2,-2,-2,5,1,30*,16
O=C1NN(c2ccccc2)C(=O)/C1=C/c1ccc(-c2ccc(C(=O)O)cc2)o1,2,-2,12,20,8,31*,14
CC(C)N(Cc1ccccc1)C(=O)CN1C(=O)NC2(CCCc3ccccc32)C1=O (stereo unspecified),-1,-2,-2,6,15,-4,·
CC(C)(C)OC(=O)C[C@@H]1C/C=C\C[C@@H](CC(=O)N(CCO)Cc2ccccc2)C(=O)N2CCC[C@@H]2COC1=O,·,·,0,4,5,-1,·
COc1cc2nc(-c3ccc(Br)o3)oc(=O)c2cc1OC,1,0,5,3,-2,53*,41*
COc1ccc(C(=O)OCC(=O)NC2CCCC2)c(OC)c1,3,3,0,6,-1,70*,56*
Cc1ccc(CNC(=O)c2ccc(S(=O)(=O)N(C)C)cc2)n1C,2,0,8,6,3,-1,·
CC(=O)c1c(C)[nH]c(C(=O)OCC(=O)Nc2ccccc2Cl)c1C,-2,-1,10,-4,1,33*,20
O=C(Oc1ccc(-c2csnn2)cc1)C1CC1,-2,-2,7,20,6,75*,76*
O=C(CSc1cccc2cccnc12)N/N=C/c1cccc(O)c1,3,-2,8,5,1,1,·
Cc1sc(NC(=O)CSc2nnc(N)s2)c(C#N)c1C,1,-6,-5,1,4,-7,·
CC(O)(CS(=O)(=O)Cc1ccccc1Cl)C(=O)Nc1cccc(C(F)(F)F)c1 (stereo unspecified),-1,7,5,2,2,-8,·
Cc1ccccc1NC(=O)C1Cc2ccccc2C(=O)O1 (stereo unspecified),3,0,13,11,4,36*,30*
O=C(CSc1ccccn1)Nc1nonc1[N+](=O)[O-],1,-1,5,-4,4,5,·
CC1CCC(=O)N(CCC#N)CC1 (stereo unspecified),2,0,0,-2,2,1,·
CCOc1ccc(NC(=O)COC(=O)CC2CCCCC2)cc1,1,-1,-3,16,3,45*,41*
COc1ccc(CCN2CC(C(=O)N3CCN(C(C)=O)CC3)CCC2=O)cc1 (stereo unspecified),2,0,-3,5,5,6,·
SMILES,PP5 inh,PP1 inh,PAFAH1B3 FP inh,pPAFAH inh,PAFAH1B2 FP inh,PAFAH2 FP inh,PAFAH2 FP conf
O=C(COc1ccc(Br)cc1)Nc1nnc(C2CC2)s1,1,4,-8,5,-10,7,·
CN(CC(=O)Nc1ccc(F)cc1)CC(=O)NC1CCCCC1,0,-1,3,-2,-3,-18,·
Cc1cc(C)cc(SCc2noc(C(=O)NCC3CCCO3)c2C(=O)O)c1 (stereo unspecified),1,-3,9,0,7,36*,29
O=C(CN(C(=O)CCC(=O)Nc1ccccn1)c1ccc(F)cc1)NCCc1ccccc1,5,0,4,6,2,12,·
O=C(COC(=O)c1ccc(F)cc1)NCc1ccc(F)cc1,0,-4,-4,5,-1,31*,18
O=C(COC(=O)c1ccc(Br)cc1)NC1CCCC1,-2,-1,4,18,-1,67*,69*
Cc1ccc(C(=O)Nc2cccc(C(F)(F)F)c2)cc1NC(=O)c1csc(-c2ccncc2)n1,4,15,-4,-5,-6,-14,·
COc1ccccc1CC(=O)Nc1ccc([N+](=O)[O-])cc1O,4,-3,5,-3,11,34*,15
CCCS(=O)(=O)c1c(S(=O)(=O)CCC)c2ccc(C(N)=O)cn2c1C(=O)c1ccccc1,·,·,3,·,-4,34*,24
O=C(NCC1CCCO1)c1cn(Cc2ccccc2Cl)nc1-c1ccccc1 (stereo unspecified),·,·,5,·,4,3,·
O=C(COC(=O)c1ccc2c(c1)OCO2)Nc1ccccc1,1,-2,4,15,1,84*,81*
Cc1onc(-c2ccccc2)c1C(=O)Nc1ccc(Cl)c(S(=O)(=O)N2CCOCC2)c1,2,-2,0,-1,-1,2,·
COc1cccc(/C=C/C(=O)OCC(=O)Nc2cccc(S(=O)(=O)NC3=NCCCCC3)c2)c1,·,·,8,-1,5,50*,42*
CC(=O)c1ccccc1NC(=O)COC(=O)/C=C/c1cccs1,-1,3,4,4,-2,53*,39*
Cc1cn(C2CCCO2)c(=O)nc1N (stereo unspecified),·,·,0,·,3,2,·
CCOc1ccc(C(=O)OCC(=O)Nc2ccc(SC(F)F)cc2)cc1OCC,1,8,-2,11,0,80*,77*
Cc1ccc(CN(C)C(=O)c2cc(COc3ccc(F)cc3Cl)on2)o1,5,1,2,-4,4,0,·
Cc1ccc(NC(=O)COC(=O)c2cc(Cl)ccc2[N+](=O)[O-])cc1,1,-2,3,4,5,56*,38*

# High-throughput results: PubChem BioAssay, The Scripps Research Institute Molecular Screening Center
